From publication PMC5540273 (PLoS ONE, 2017)

Legend:
Conditions in all cases: concentration: 1 μM, replicates: in singlicate; n = 1
[1] = tested on: T1, RSK4(Kin.Dom.1-N-terminal)
T1 construct: gene RPS6KA6

[2] = tested on: T2, RSK4(Kin.Dom.2-C-terminal)
T2 construct: gene RPS6KA6

[3] = tested on: S6K1
[4] = tested on: SBK1
[5] = tested on: SGK2
[6] = tested on: SGK3
[7] = tested on: SGK
[8] = tested on: SIK2
[9] = tested on: SIK
[10] = tested on: SLK
[11] = tested on: T3, SNARK
T3 construct: gene NUAK2

[12] = tested on: SNRK
[13] = tested on: SRC
[14] = tested on: SRMS
[15] = tested on: SRPK1
[16] = tested on: SRPK2
[17] = tested on: SRPK3
[18] = tested on: STK16
[19] = tested on: STK33
[20] = tested on: STK35
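Further: KINOMEscan kinase panel screen.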

SMILES | %Inh [1] [%] | %Inh [2] [%] | %Inh [3] [%] | %Inh [4] [%] | %Inh [5] [%] | %Inh [6] [%] | %Inh [7] [%] | %Inh [8] [%] | %Inh [9] [%] | %Inh [10] [%] | %Inh [11] [%] | %Inh [12] [%] | %Inh [13] [%] | %Inh [14] [%] | %Inh [15] [%] | %Inh [16] [%] | %Inh [17] [%] | %Inh [18] [%] | %Inh [19] [%] | %Inh [20] [%]
CN(c1ccc(NC(=O)N2CCN(CCCN3CCOCC3)CC2)cc1)c1ccnc(Nc2ccc(CS(C)(=O)=O)cc2)n1.Cl [GW830899] | 0 | 0 | 0 | 0 | 0 | 0 | 0 | 9 | 8 | 47 | 0 | 0 | 10 | 0 | 56 | 9 | 46 | 74 | 0 | 88
COc1cccc(CC(=O)N2CCc3cc(-c4cn(C)c5ncnc(N)c45)ccc32)c1 [GSK2608899] | 0 | 29 | 13 | 20 | 2 | 2 | 0 | 0 | 17 | 65 | 35 | 0 | 18 | 4 | 14 | 0 | 20 | 9 | 2 | 0
Cl.Cl.NC(CNC(=O)c1cc(Br)c(-c2ccnc3[nH]ccc23)s1)c1ccccc1 (stereo not drawn) [GSK1322949] | 0 | 16 | 39 | 51 | 16 | 66 | 46 | 6 | 4 | 20 | 74 | 0 | 0 | 0 | 80 | 80 | 83 | 61 | 53 | 20
CN(c1ccc2c(c1)nc(NCc1ccccc1)n2C)c1ccnc(Nc2ccc(CS(C)(=O)=O)cc2)n1.Cl [GW811603] | 0 | 0 | 0 | 0 | 24 | 0 | 13 | 10 | 9 | 38 | 0 | 0 | 32 | 5 | 0 | 30 | 34 | 54 | 0 | 0
COc1cccc2c(-c3ccncc3)c(-c3ccc(F)cc3)nn12 [GW468513] | 23 | 86 | 3 | 0 | 0 | 9 | 0 | 0 | 0 | 23 | 9 | 0 | 1 | 0 | 0 | 0 | 2 | 5 | 1 | 0
CCNc1nccc(-c2c(-c3ccc(F)cc3)ncn2C2CCN(C)CC2)n1 | 13 | 64 | 0 | 0 | 5 | 0 | 14 | 8 | 0 | 13 | 0 | 0 | 9 | 0 | 16 | 0 | 0 | 31 | 2 | 0
O=C(O)C(F)(F)F.O=c1[nH]ccc2nc(N[C@@H]3CCNC3)nc(Nc3cc(Cl)cc(Cl)c3)c12 [GSK2188764] | 96.3 | 32 | 94.3 | 91.5 | 96.4 | 99.5 | 99.9 | 54 | 1 | 98.9 | 98.8 | 6 | 0 | 3 | 84 | 14 | 77 | 95 | 98.1 | 46
Cn1cc(-c2ccc3c(c2)CCN3C(=O)Cc2cc(F)cc(C(F)(F)F)c2)c2c(N)ncnc21 [GSK2635225] | 0 | 0 | 9 | 7 | 0 | 8 | 1 | 0 | 0 | 41 | 10 | 0 | 29 | 0 | 18 | 0 | 2 | 20 | 0 | 0
O=C(Nc1n[nH]c2nc(-c3ccccc3)ccc12)C1CC1 [SB-708999] | 30 | 1 | 17 | 9 | 15 | 47 | 23 | 0 | 28 | 12 | 56 | 0 | 0 | 0 | 22 | 23 | 7 | 16 | 0 | 1
